Results filed as inconclusive are left out. Activity calls are given as the source filed them. Calls come from the whole dose curve; as a rule, active = well fitted cell-killing curve with a large enough effect; inconclusive = small, poorly fitted or top-dose-only effect; inactive = no such curve, though single readings can be large or run the other way.
test: qHTS of pediatric cancer cell lines to identify multiple opportunities for drug repurposing: Confirmatory screen for TC32 cells (AID 1347118); conditions: TC32 Ewing sarcoma cells viability qHTS; series mostly up to 45.9 µM;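 note: cells exposed to compound for 48 h before the read; nearly all actives have a fitted effect of over 65% in size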
Source text: Drug repurposing or repositioning has been offered as a strategy for drug development in oncology programs. This approach has special potential for childhood cancers and other rare or orphan diseases, where the expected return on new drug development has been a disincentive to pharmaceuticals.
In this project we exploit the poly-pharmacology of drugs to discover new indications via phenotypic screening of a panel of 19 well-characterized cell lines derived from solid tumors seen in children and adolescents. The goal is to identify approved drugs with previously unrecognized anticancer properties that has the potential to reveal new mechanisms and biological processes involved in carcinogenesis or drug resistance. We employed a titration-based paradigm (quantitative high-throughput screening or qHTS), where all compounds were tested at multiple concentrations for their effect on cell viability. Concentration-response curves (CRCs) were derived directly from the primary screen, and both potency and efficacy values were used to identify compounds with robust bioactivity profiles. We screened the NIH Chemical Genomics Center (NCGC) Pharmaceutical Collection (NPC) and Mechanism Interrogation Plate (MIPE) small molecule collections of approved and investigational compounds against these cell lines; and measured metabolically active cells after 48 hours of compound treatment as a proxy for cell viability.
Assay Submitter: Nathalia J. Martinez, National Center for Advancing Translational Sciences, National Institutes of Health, Rockville, MD, USA; email: natalia.martinez@nih.gov
[1] Shen, M et al. Quantitative high-throughput phenotypic screening of pediatric cancer cell lines identifies multiple opportunities for drug repurposing. Oncotarget 2017 Dec 19;9(4):4758-4772. PMID 29435139.
The cells were obtained from University of North Carolina (UNC), Pediatric Preclinical Testing Program (PPT), and Coriell Institute (CI).
qHTS cell viability assay:
Cells were assayed in growth media at a density of 500-1,000 cells/well. Five microliters of cells were dispensed into 1,536-well, white, solid-bottom, TC-treated plates (Greiner Bio One) using a multidrop dispenser and incubated at 37 degrees C, 5% CO2, under a humidified atmosphere for 5 hours. Twenty-three nanoliters of compounds and controls (neutral control DMSO or positive control bortezomib at final concentration of 2.3 uM) were subsequently transferred by Kalypsys pintool. For primary screens, the MIPE collection was tested at 11-point dilutions (final concentrations range from 0.78 nM to 46 µM) and the NPC collection at 8-point dilutions (final concentrations range from 0.59 nM to 46 µM). Compounds tested in follow-up screens were assayed at 11-point dilutions. Cells were incubated for 48 hours, followed by addition of 3 uL of CellTiter-Glo (Promega). After a 15min incubation at room temperature, samples were analyzed for luminescence intensity using a ViewLux High-throughput CCD imager equipped with clear filters.
Potency is the fitted concentration of half-maximal effect.

| SMILES | Potency |
| --- | --- |
| OCCn1cc(-c2ccc3c(c2)CCC3=NO)c(-c2ccncc2)n1 | inactive |
| CO[C@H]1/C=C\O[C@@]2(C)Oc3c(C)c(O)c4c(O)c(c(C=NN5CCN(C6CCCC6)CC5)c(O)c4c3C2=O)NC(=O)C(C)=CC=C[C@H](C)[C@H](O)[C@@H](C)[C@@H](O)[C@@H](C)[C@H](OC(C)=O)[C@H]1C | 20.8 µM (active) |
| CN(C(Cc1ccc(OS(=O)(=O)c2cccc3cnccc23)cc1)C(=O)N1CCN(c2ccccc2)CC1)S(=O)(=O)c1cccc2cnccc12 (stereo not given) | 3.69 µM (active) |
| CC1(C)CC(=O)c2c(C(F)(F)F)nn(-c3ccc(C(N)=O)c(NC4CCC(O)CC4)c3)c2C1 (stereo not given) | 0.165 µM (active) |
| CSc1cccc(Nc2ncc3cc(-c4c(Cl)cccc4Cl)c(=O)n(C)c3n2)c1 | 2.93 µM (active) |
| CN[C@@H]1CN(c2ccc3c(=O)c(C(=O)O)cn(-c4nccs4)c3n2)C[C@@H]1OC | 1.15 µM (active) |
| CCC[C@H](N[C@@H](C)C(=O)N1[C@@H]2CCCC[C@H]2C[C@H]1C(=O)O)C(=O)OCC | inactive |
| C[C@@H]1O[C@@H](O[C@H]2CC[C@@]3(C)[C@H](CC[C@@H]4[C@H]3C[C@@H](O)[C@]3(C)[C@@H](C5=CC(=O)OC5)CC[C@]43O)C2)C[C@H](O)[C@@H]1O[C@H]1C[C@H](O)[C@H](O[C@H]2C[C@H](O)[C@@H](O)[C@@H](C)O2)[C@H](C)O1 (stereo in doubt) | 0.17 µM (active) |
| CC1C(=O)OC2C(O)C34C5CC(C(C)(C)C)C36C(OC(=O)C6O)OC4(C(=O)O5)C12O (stereo not given) | inactive |
| Nc1ncnc2c1ncn2[C@@H]1O[C@H](CO)[C@@H](O)[C@@H]1O | 7.37 µM (active) |
| CC1=C(CC(=O)O)c2cc(F)ccc2C1=Cc1ccc(S(C)=O)cc1 (stereo not given) | inactive |
| CCC[C@H](Nc1nc(-c2ccc(NC(=O)NCC)c(OC)c2)ncc1C)c1cccnc1 | 0.117 µM (active) |
| CC1=C[C@@H]2[C@@H]([C@@H](O)C[C@@]3(C)[C@H]2C[C@@H](C)[C@]3(O)C(=O)CO)[C@@]2(C)Cc3cnn(-c4ccccc4)c3C=C12 | 10.4 µM (active) |
| CCNC(=O)c1noc(-c2cc(C(C)C)c(O)cc2O)c1-c1ccc(CN2CCOCC2)cc1 | 0.0827 µM (active) |
| C[C@@]1(C(=O)Nc2ccc(F)nc2)CCCN1c1nc(Nc2cc(C3CC3)[nH]n2)c2cccn2n1 | 0.233 µM (active) |
| O=C1NC(=O)C(c2cnc3ccccn23)=C1c1cn2c3c(cccc13)CN(C(=O)N1CCOCC1)CC2 | 4.65 µM (active) |
| O=C(CC12CC3CC(CC(C3)C1)C2)Nc1cccc2nc(NCCNCCO)ccc12 | 18.5 µM (active) |
| COc1ccc(-c2ccc3ncc4c(c3c2)n(-c2ccc(N3CCNCC3)c(C(F)(F)F)c2)c(=O)n4C)cn1 | 0.0329 µM (active) |
| COC(=O)[C@H](c1ccccc1Cl)N1CCc2sccc2C1 | inactive |
| CC(C)CN(C[C@@H](O)[C@H](Cc1ccccc1)NC(=O)O[C@H]1CO[C@H]2OCC[C@H]21)S(=O)(=O)c1ccc(N)cc1 | inactive |

| SMILES | Potency |
| --- | --- |
| Cc1ccc(S(=O)(=O)Nc2nc3ccccc3nc2Nc2ccc3nsnc3c2)cc1 | 0.229 µM (active) |
| CCC(c1ccc(O)cc1)C(CC)c1ccc(O)cc1 (stereo not given) | 3.69 µM (active) |
| Nc1ccn([C@@H]2O[C@H](CO)[C@@H](O)[C@H]2O)c(=O)n1 | 0.329 µM (active) |
| NC(N)=Nc1nc(CSCCC(N)=NS(N)(=O)=O)cs1 | inactive |
| C=C1[C@H](n2cnc3c(=O)[nH]c(N)nc32)C[C@H](O)[C@H]1CO | 8.27 µM (active) |
| Cc1cnc(-c2cc(N3CCN(C(=O)CCS(C)(=O)=O)CC3)ncc2Cl)c(C)c1 | inactive |
| COc1cc(CNC(=O)CCCCC=CC(C)C)ccc1O | 3.29 µM (active) |
| C[C@@]1(c2cc(-c3cncnc3)c(F)cc2F)CCSC(N)=N1 | 8.27 µM (active) |
| Nc1[nH]nc2nnc(-c3c(-c4ccccc4)nn4ccccc34)cc12 | 16.5 µM (active) |
| CC1(C)OC2CC3C4CC(F)C5=CC(=O)C=CC5(C)C4C(O)CC3(C)[C@]2(C(=O)CO)O1 (stereo not given in full) | inactive |
| CC(C)C[C@@H](C(=O)N[C@H](C(=O)OC1CCCC1)c1ccccc1)[C@H](O)C(=O)NO | 23.3 µM (active) |
| CCOC(=O)[C@H](CCc1ccccc1)N[C@@H](C)C(=O)N1CCCC1C(=O)O (stereo not given in full) | 7.37 µM (active) |
| CCC(=O)N1CCN(c2ccc(-n3c(=O)ccc4cnc5ccc(-c6cnc7ccccc7c6)cc5c43)cc2C(F)(F)F)CC1 | 8.27 µM (active) |
| C[C@@H]1[C@H](O)[C@@H](C)C=CC=CC=CC=CC=CC=CC=C[C@H](O[C@@H]2O[C@H](C)[C@H](O)[C@H](N)[C@@H]2O)C[C@@H]2O[C@](O)(C[C@@H](O)C[C@@H](O)[C@H](O)CC[C@@H](O)C[C@@H](O)CC(=O)O[C@H]1C)C[C@H](O)[C@@H]2C(=O)O | 11.7 µM (active) |
| C=CC(=O)Nc1cccc(Sc2nc(Nc3ccc(N4CCN(C)CC4)cc3)ncc2Cl)c1 | 0.737 µM (active) |
| COC(=O)Nc1ccc(-c2nc(N3CCOCC3)c3cnn(C4CCN(C(=O)OC)CC4)c3n2)cc1 | 3.69 µM (active) |
| COc1ccc2c(c1)c(C1=C(c3c[nH]c4ccccc34)C(=O)NC1=O)cn2CCCN(C)C | 23.3 µM (active) |
| COc1cc([C@@H]2c3cc4c(cc3[C@@H](O[C@@H]3O[C@@H]5CO[C@@H](C)O[C@@H]5[C@H](O)[C@@H]3O)[C@H]3COC(=O)[C@H]23)OCO4)cc(OC)c1O | 0.657 µM (active) |
| COc1cc2nccc(Oc3ccc(NC(=O)Nc4cc(C)on4)c(Cl)c3)c2cc1OC | 18.5 µM (active) |
| Cc1cccc(-c2[nH]c(C(C)(C)C)nc2-c2ccc3c(c2)OCO3)n1 | 7.37 µM (active) |
